Measured values published in publication PMC7862700, “An all-to-all approach to the identification of sequence-specific readers for epigenetic DNA modifications on cytosine”.

What was measured:
Assay in all cases: DAPPL (digital affinity profiling via proximity ligation, sequencing); 10 mM Tris-HCl pH 7.5, 50 mM NaCl, 1 mM DTT, 4% glycerol, room temperature, 30 min; GST-TFs on glutathione beads, 16-mer random dsDNA library, 0.1% formaldehyde crosslink after washing; high values mean tight binding
[1] = target: T1, FLI1 (Homo sapiens, UniProt Q01543 1-452); conditions: protein: recombinant; tags: N-terminal GST; dsDNA, one strand shown
T1 sequence: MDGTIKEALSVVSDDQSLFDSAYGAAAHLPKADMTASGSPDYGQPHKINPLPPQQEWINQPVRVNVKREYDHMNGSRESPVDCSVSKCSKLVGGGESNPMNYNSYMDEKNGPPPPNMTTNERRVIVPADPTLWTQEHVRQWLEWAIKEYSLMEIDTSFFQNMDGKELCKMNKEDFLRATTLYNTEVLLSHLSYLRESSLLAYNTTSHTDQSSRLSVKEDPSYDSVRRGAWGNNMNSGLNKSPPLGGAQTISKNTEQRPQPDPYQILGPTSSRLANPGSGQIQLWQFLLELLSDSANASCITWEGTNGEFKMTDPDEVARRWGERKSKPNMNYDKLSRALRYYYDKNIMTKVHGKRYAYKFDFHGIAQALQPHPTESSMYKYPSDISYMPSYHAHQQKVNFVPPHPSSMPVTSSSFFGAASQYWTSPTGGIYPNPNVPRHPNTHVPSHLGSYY
How it was run: (§1)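 Human transcription factors fused to GST were expressed in yeast, captured on glutathione beads, given DNA barcodes and pooled with a GST-only negative control. Pools were incubated with 200 nmole of a 16-mer random double-stranded DNA library in Tris/NaCl/DTT/glycerol buffer at room temperature for 30 min. They were then washed, crosslinked with 0.1% formaldehyde, proximity-ligated (BsaI/T4 ligase, 1 h, 37 °C), PCR-amplified and sequenced on an Illumina NextSeq500. Binding signal is each 6-mer's read frequency for a factor divided by its frequency for the GST control.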

[2] = target: T2, ELK1 (Homo sapiens, UniProt P19419 1-428); conditions: protein: recombinant; tags: N-terminal GST; dsDNA, one strand shown
T2 sequence: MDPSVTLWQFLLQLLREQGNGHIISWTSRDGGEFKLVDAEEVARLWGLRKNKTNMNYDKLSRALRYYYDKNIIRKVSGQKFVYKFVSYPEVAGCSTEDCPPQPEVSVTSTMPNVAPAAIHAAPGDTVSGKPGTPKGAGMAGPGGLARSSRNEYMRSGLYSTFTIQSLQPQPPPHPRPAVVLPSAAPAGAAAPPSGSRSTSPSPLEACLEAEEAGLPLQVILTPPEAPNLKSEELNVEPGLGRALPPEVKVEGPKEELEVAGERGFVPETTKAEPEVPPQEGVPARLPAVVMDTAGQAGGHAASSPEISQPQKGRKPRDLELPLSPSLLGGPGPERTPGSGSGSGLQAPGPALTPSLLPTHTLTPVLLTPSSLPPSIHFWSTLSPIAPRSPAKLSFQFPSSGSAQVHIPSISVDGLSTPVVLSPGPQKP
How it was run: as §1

[3] = target: T3, GABPA (Homo sapiens, UniProt Q06546 1-454); conditions: protein: recombinant; tags: N-terminal GST; dsDNA, one strand shown
T3 sequence: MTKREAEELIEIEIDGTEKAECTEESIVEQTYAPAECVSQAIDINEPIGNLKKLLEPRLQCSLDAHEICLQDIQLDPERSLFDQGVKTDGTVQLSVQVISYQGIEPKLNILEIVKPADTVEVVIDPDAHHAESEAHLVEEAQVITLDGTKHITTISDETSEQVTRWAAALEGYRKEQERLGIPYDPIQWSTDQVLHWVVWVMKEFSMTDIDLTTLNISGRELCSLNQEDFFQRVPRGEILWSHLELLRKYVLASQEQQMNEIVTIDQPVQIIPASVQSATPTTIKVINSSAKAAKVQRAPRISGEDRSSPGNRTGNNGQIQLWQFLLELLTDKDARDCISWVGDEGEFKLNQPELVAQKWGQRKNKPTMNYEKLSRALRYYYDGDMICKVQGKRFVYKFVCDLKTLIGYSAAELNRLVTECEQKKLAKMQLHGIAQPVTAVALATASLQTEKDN
How it was run: as §1

[4] = target: T4, ERG (Homo sapiens, UniProt P11308 1-479); conditions: protein: recombinant; tags: N-terminal GST; dsDNA, one strand shown
T4 sequence: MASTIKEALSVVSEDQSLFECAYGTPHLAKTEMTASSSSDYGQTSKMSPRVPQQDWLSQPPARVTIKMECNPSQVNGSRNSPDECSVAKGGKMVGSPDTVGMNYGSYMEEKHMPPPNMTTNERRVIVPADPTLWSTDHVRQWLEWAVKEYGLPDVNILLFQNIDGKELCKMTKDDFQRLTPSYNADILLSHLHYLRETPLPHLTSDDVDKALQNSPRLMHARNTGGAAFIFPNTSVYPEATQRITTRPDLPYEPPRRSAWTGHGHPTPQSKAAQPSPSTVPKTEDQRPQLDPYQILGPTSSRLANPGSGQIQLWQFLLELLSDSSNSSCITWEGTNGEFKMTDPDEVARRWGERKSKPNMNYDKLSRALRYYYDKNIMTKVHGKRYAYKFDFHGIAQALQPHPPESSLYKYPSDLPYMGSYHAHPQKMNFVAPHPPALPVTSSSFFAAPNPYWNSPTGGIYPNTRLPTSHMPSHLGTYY
How it was run: as §1

[5] = target: ELF1 (Homo sapiens, UniProt P32519 1-619); conditions: protein: recombinant; tags: N-terminal GST; dsDNA, one strand shown
How it was run: as §1

[6] = target: T5, EHF (Homo sapiens, UniProt Q9NZC4 1-300); conditions: protein: recombinant; tags: N-terminal GST; dsDNA, one strand shown
T5 sequence: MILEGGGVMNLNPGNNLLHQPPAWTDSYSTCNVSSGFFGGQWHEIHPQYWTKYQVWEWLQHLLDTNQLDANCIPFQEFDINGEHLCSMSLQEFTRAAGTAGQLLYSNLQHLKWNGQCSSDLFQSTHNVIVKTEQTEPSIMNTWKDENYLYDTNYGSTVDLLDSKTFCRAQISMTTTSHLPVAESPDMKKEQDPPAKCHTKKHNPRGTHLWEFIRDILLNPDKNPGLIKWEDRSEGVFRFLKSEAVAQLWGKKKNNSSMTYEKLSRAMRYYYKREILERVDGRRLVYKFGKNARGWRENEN
How it was run: as §1

[7] = target: SPI1 (Homo sapiens, UniProt P17947 1-270); conditions: protein: recombinant; tags: N-terminal GST; dsDNA, one strand shown
How it was run: as §1

[8] = target: SPIB (Homo sapiens, UniProt Q01892 1-262); conditions: protein: recombinant; tags: N-terminal GST; dsDNA, one strand shown
How it was run: as §1

[9] = target: T6, ELK3 (Homo sapiens, UniProt P41970 1-407); conditions: protein: recombinant; tags: N-terminal GST; dsDNA, one strand shown
T6 sequence: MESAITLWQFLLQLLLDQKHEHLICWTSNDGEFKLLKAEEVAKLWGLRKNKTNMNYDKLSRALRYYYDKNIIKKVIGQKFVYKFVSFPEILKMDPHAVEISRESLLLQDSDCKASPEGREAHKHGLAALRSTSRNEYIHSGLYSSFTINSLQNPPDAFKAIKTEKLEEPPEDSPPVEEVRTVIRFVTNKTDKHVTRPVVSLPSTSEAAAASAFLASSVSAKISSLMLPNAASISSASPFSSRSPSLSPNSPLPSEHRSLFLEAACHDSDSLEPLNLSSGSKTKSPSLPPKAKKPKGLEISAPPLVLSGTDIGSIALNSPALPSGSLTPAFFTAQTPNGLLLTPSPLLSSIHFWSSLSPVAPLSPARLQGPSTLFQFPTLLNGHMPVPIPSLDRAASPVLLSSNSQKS
How it was run: as §1

[10] = target: T7, FEV (Homo sapiens, UniProt Q99581 1-238); conditions: protein: recombinant; tags: N-terminal GST; dsDNA, one strand shown
T7 sequence: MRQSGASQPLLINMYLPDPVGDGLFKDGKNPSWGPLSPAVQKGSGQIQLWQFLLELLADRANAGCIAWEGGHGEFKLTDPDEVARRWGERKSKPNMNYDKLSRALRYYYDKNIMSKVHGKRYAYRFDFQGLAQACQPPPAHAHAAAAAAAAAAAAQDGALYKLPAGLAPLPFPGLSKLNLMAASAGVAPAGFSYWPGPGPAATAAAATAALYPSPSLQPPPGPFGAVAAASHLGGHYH
How it was run: as §1

[11] = target: ETV5 (Homo sapiens, UniProt P41161 1-510); conditions: protein: recombinant; tags: N-terminal GST; dsDNA, one strand shown
How it was run: as §1

[12] = target: HSF1 (Homo sapiens, UniProt Q00613 1-529); conditions: protein: recombinant; tags: N-terminal GST; chain copies: 3; dsDNA, one strand shown
How it was run: as §1

[13] = target: T8, SPIC (Homo sapiens, UniProt Q8N5J4 1-248); conditions: protein: recombinant; tags: N-terminal GST; dsDNA, one strand shown
T8 sequence: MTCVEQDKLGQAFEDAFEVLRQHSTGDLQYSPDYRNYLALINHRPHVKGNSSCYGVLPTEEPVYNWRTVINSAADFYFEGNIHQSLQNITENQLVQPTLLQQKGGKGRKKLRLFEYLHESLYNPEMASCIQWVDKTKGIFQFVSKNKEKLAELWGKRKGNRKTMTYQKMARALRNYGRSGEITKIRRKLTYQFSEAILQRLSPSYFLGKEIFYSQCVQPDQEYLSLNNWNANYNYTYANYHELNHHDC
How it was run: as §1

[14] = target: ELF4 (Homo sapiens, UniProt Q99607 1-663); conditions: protein: recombinant; tags: N-terminal GST; dsDNA, one strand shown
How it was run: as §1

[15] = target: T9, ELK4 (Homo sapiens, UniProt P28324-2 1-405); conditions: protein: recombinant; tags: N-terminal GST; dsDNA, one strand shown
T9 sequence: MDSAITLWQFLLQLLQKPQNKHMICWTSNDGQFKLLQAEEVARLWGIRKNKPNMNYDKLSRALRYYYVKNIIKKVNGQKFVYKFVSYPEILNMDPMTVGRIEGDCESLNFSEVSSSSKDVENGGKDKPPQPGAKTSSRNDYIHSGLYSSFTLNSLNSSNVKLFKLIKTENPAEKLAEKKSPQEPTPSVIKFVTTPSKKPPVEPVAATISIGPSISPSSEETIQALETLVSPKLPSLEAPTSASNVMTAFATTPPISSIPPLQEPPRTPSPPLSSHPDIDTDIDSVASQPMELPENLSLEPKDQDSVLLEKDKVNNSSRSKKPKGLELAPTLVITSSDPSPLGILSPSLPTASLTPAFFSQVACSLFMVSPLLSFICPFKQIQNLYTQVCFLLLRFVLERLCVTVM
How it was run: as §1

[16] = target: T10, ETV2 (Homo sapiens, UniProt O00321 1-342); conditions: protein: recombinant; tags: N-terminal GST; dsDNA, one strand shown
T10 sequence: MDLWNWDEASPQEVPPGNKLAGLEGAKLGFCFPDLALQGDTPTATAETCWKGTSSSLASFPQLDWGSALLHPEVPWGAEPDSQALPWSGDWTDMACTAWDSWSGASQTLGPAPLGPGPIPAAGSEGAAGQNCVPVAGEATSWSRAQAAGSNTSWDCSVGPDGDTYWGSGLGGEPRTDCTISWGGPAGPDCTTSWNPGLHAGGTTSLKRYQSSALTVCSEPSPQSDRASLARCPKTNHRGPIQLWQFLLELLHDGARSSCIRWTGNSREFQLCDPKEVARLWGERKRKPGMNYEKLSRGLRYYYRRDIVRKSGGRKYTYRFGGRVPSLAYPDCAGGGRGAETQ
How it was run: as §1

[17] = target: T11, ELF3 (Homo sapiens, UniProt P78545 1-371); conditions: protein: recombinant; tags: N-terminal GST; dsDNA, one strand shown
T11 sequence: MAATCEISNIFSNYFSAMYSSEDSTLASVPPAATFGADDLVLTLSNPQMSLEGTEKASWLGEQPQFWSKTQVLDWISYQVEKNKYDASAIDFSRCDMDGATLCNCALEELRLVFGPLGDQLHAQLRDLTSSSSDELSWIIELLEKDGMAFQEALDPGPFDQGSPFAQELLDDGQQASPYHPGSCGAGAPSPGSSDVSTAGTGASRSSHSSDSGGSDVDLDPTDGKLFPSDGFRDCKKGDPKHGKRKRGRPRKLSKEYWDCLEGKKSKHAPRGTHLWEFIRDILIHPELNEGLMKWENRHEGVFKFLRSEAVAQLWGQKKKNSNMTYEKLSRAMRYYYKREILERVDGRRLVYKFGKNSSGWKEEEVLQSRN
How it was run: as §1

[18] = target: CRX (Homo sapiens, UniProt O43186 1-299); conditions: protein: recombinant; tags: N-terminal GST; dsDNA, one strand shown
How it was run: as §1

[19] = target: ETV1 (Homo sapiens, UniProt P50549 1-477); conditions: protein: recombinant; tags: N-terminal GST; dsDNA, one strand shown
How it was run: as §1

Chain of ETV1 (P50549 whole entry): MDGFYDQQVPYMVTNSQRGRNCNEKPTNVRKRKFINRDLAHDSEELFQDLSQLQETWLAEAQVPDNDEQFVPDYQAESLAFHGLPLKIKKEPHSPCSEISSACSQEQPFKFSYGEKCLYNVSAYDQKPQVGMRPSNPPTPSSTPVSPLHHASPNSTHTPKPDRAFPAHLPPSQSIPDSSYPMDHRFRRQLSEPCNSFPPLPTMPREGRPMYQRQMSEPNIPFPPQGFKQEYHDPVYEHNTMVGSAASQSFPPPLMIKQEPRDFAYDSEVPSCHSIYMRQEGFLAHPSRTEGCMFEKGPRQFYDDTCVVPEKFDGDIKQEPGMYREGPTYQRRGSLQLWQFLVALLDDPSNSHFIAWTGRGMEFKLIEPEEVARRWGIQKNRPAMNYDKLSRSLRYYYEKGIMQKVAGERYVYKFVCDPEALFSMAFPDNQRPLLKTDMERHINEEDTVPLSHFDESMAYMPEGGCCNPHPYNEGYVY
Chain of SPIB (Q01892 whole entry): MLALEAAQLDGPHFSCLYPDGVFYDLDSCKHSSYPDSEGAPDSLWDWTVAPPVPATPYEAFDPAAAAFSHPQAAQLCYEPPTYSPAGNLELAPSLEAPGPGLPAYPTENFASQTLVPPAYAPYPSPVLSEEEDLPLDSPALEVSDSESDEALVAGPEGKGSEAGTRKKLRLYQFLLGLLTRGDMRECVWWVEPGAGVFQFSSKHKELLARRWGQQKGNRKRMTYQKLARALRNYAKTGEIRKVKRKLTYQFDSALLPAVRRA
Chain of ELF4 (Q99607 whole entry): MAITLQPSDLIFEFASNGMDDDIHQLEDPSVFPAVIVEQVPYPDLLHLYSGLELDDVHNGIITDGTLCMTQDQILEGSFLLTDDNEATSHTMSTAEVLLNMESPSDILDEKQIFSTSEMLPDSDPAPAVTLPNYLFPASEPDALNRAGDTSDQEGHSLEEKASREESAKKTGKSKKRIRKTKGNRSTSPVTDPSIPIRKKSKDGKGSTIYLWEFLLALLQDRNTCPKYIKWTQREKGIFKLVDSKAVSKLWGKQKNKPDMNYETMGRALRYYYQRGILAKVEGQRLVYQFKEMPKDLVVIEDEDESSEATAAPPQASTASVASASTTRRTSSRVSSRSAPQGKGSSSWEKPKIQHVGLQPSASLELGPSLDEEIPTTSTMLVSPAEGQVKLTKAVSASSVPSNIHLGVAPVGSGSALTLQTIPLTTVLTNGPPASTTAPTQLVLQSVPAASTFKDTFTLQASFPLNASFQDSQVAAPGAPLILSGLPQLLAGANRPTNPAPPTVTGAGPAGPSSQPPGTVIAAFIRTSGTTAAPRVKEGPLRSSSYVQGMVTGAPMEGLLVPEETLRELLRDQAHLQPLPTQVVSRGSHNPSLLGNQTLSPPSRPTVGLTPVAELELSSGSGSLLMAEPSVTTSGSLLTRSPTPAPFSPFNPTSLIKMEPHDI
Chain of ETV5 (P41161 whole entry): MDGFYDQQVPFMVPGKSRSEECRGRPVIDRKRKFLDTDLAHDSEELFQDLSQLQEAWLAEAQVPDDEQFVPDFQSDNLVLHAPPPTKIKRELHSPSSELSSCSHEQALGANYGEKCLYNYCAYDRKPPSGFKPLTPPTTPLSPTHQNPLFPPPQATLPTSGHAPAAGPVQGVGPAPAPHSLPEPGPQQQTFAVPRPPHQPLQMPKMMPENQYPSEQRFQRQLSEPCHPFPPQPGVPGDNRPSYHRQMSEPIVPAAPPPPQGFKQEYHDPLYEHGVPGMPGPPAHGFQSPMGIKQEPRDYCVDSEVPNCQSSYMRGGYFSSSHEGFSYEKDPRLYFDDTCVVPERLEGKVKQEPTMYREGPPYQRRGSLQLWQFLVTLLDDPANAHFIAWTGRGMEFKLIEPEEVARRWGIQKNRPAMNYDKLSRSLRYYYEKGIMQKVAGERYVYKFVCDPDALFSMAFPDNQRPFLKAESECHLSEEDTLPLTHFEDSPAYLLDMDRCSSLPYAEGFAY
Chain of HSF1 (Q00613 whole entry): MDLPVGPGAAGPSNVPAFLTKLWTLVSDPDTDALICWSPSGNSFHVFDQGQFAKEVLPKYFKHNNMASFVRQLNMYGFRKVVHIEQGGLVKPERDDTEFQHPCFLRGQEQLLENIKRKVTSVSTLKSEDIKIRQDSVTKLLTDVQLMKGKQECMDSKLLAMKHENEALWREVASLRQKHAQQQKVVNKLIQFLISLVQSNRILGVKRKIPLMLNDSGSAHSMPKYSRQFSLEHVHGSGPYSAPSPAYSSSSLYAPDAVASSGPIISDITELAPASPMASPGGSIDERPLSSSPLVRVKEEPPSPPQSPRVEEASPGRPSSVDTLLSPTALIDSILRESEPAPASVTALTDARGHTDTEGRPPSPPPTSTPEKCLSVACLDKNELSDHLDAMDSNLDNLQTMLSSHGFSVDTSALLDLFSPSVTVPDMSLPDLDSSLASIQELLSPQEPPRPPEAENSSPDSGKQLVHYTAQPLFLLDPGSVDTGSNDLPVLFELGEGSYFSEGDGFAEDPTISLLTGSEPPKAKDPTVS
Chain of CRX (O43186 whole entry): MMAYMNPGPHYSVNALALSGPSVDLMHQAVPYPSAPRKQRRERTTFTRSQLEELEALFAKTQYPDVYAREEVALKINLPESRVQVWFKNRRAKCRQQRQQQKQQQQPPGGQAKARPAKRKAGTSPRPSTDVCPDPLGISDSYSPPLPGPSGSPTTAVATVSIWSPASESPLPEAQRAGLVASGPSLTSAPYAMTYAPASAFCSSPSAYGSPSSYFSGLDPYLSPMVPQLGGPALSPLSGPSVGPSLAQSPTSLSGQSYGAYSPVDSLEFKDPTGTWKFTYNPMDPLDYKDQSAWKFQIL
Chain of ELF1 (P32519 whole entry): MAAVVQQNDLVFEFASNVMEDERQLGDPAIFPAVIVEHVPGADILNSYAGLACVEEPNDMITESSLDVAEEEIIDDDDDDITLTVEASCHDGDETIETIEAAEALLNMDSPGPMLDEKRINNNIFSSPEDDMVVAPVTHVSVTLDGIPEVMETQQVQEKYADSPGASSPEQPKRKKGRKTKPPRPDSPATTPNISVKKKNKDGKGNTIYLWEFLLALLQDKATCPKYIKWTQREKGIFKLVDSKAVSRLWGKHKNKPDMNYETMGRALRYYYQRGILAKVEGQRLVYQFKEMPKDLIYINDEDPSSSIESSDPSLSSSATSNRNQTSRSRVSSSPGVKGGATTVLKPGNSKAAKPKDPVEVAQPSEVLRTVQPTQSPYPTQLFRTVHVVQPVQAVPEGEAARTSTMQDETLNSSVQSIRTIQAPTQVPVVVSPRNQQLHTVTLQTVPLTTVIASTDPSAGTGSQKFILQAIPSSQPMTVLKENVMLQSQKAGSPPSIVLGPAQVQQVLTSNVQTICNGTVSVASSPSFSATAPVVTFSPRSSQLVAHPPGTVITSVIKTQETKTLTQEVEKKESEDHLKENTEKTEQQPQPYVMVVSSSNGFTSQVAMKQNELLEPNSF

Which results are given for CTTTGA?
binding signal [1]: 1.29 fold enrichment (6-mer frequency, TF over GST control); binding signal [2]: 1.22 fold enrichment (6-mer frequency, TF over GST control); binding signal [3]: 1.26 fold enrichment (6-mer frequency, TF over GST control); binding signal [4]: 1.26 fold enrichment (6-mer frequency, TF over GST control); binding signal [5]: 1.26 fold enrichment (6-mer frequency, TF over GST control); binding signal [6]: 1.16 fold enrichment (6-mer frequency, TF over GST control); binding signal [7]: 1.21 fold enrichment (6-mer frequency, TF over GST control); binding signal [8]: 1.24 fold enrichment (6-mer frequency, TF over GST control); binding signal [9]: 1.15 fold enrichment (6-mer frequency, TF over GST control); binding signal [10]: 1.14 fold enrichment (6-mer frequency, TF over GST control); binding signal [11]: 1.18 fold enrichment (6-mer frequency, TF over GST control); binding signal [12]: 1.21 fold enrichment (6-mer frequency, TF over GST control); binding signal [13]: 1.4 fold enrichment (6-mer frequency, TF over GST control); binding signal [14]: 1.24 fold enrichment (6-mer frequency, TF over GST control); binding signal [15]: 1.41 fold enrichment (6-mer frequency, TF over GST control); binding signal [16]: 1.27 fold enrichment (6-mer frequency, TF over GST control); binding signal [17]: 1.16 fold enrichment (6-mer frequency, TF over GST control); binding signal [18]: 1.23 fold enrichment (6-mer frequency, TF over GST control); binding signal [19]: 1.21 fold enrichment (6-mer frequency, TF over GST control)
